Assay results: PubChem BioAssay (Tox21)
Records with an inconclusive call do not appear. The source made the active and inactive calls. Calls come from the whole dose curve; as a rule, active = well fitted curve in the direction sought with a large enough effect in the repeat runs; inconclusive = weak or mixed curves; inactive = no such curve, though single readings can be large; an effect the other way counts as inactive or inconclusive.

Columns and labels:
[1] = A CellTox Green Cytotoxicity Assay to monitor cytotoxicity in HepG2 cells - 0 hour (AID 1224882); conditions: CellTox Green fluorescence; series mostly up to 76.8 µM; note: nearly all actives have a fitted effect of over 35% in size
Summary of the method: (§1)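 Cells and non-lytic dye reagent are dispensed together (600 HepG2 cells/well) and incubated 5 h before DMSO compound transfer. Kinetic fluorescence is then recorded in the same wells during 40 h at 37 C.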

[2] = A CellTox Green Cytotoxicity Assay to monitor cytotoxicity in HepG2 cells - 32 hour (AID 1224883); conditions: CellTox Green fluorescence; series mostly up to 76.8 µM; note: nearly all actives have a fitted effect of over 50% in size; note: potency is the fitted concentration of half-maximal effect
Summary of the method: as §1

[3] = A CellTox Green Cytotoxicity Assay to monitor cytotoxicity in HEK293 cells - 8 hour (AID 1224884); conditions: CellTox Green fluorescence; series mostly up to 76.8 µM; note: nearly all actives have a fitted effect of over 35% in size
Summary of the method: (§2)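 Cells (HEK293, 600/well) and dye reagent are dispensed together. After 5 h at 37 C, 23 nL compound is pinned in. Plates stay at 37 C for 40 h with fluorescence read at 0h, 8h, 16h, 24h, 32h and 40h.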

[4] = qHTS RealTime-Glo MT Cell Viability Assay in HEK293 cells - 24 hour (AID 1224886); conditions: RealTime-Glo luminescence; series mostly up to 76.8 µM; note: nearly all actives have a fitted effect of over 50% in size; note: potency is the fitted concentration of half-maximal effect
Summary of the method: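 Luminescence generated by NanoLuc from substrate produced by living HEK293 cells served as the viability signal. Each value reflects the reading at its stated time point during continuous 40 h compound exposure at 37 C.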

[5] = qHTS RealTime-Glo MT Cell Viability Assay in HEK293 cells - 8 hour (AID 1224887); conditions: RealTime-Glo luminescence; series mostly up to 76.8 µM; note: nearly all actives have a fitted effect of over 50% in size; note: potency is the fitted concentration of half-maximal effect
Summary of the method: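 Real-time viability in HEK293: signal arises when living cells convert a prosubstrate for NanoLuc in the medium, so luminescence tracks viable cell number. Compound (23 nL, DMSO) added 5 h post-seeding; kinetic reads at 0–40 h, 37 C.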

[6] = A CellTox Green Cytotoxicity Assay to monitor cytotoxicity in HEK293 cells - 16 hour (AID 1224888); conditions: CellTox Green fluorescence; series mostly up to 76.8 µM; note: nearly all actives have a fitted effect of over 35% in size
Summary of the method: as §2

[7] = qHTS RealTime-Glo MT Cell Viability Assay in HepG2 cells - 0 hour (AID 1224889); conditions: RealTime-Glo luminescence; series mostly up to 76.8 µM; note: nearly all actives have a fitted effect of over 50% in size
Summary of the method: (§3)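 Tox21 10K library screened in qHTS format on HepG2 cells carrying RealTime-Glo reagents. Compounds were added after a 5 h preincubation, and the luminescent signal from continuous culture was measured repeatedly during 40 h treatment.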

[8] = A CellTox Green Cytotoxicity Assay to monitor cytotoxicity in HepG2 cells - 8 hour (AID 1224890); conditions: CellTox Green fluorescence; series mostly up to 76.8 µM; note: nearly all actives have a fitted effect of over 45% in size
Summary of the method: as §1

[9] = qHTS RealTime-Glo MT Cell Viability Assay in HepG2 cells - 16 hour (AID 1224885); conditions: RealTime-Glo luminescence; series mostly up to 76.8 µM; note: nearly all actives have a fitted effect of over 50% in size
Summary of the method: as §3

[10] = qHTS assay to identify small molecule antagonists of the estrogen receptor alpha (ER-alpha) signaling pathway using the BG1 cell line in the presence of 0.1 nM 17-beta-estradiol - cell viability counter screen (AID 1259241); conditions: VM7Luc4E2 (BG1) viability, CellTiter-Fluor protease, 22 h, 0.1 nM estradiol agonist added; series mostly up to 92.4 µM; note: nearly all actives have a fitted effect of over 40% in size
Summary of the method: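 In this screen, hormone-deprived VM7Luc4E2 cells were seeded at 4,000 per well, dosed with compound and 0.1 nM estradiol final, and incubated 22 hr at 37C and 5% CO2; fluorogenic live-cell protease signal reported viability.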

Measured: Potency

O=C1CCc2ccc(OCCCCN3CCN(c4cccc(Cl)c4Cl)CC3)cc2N1
active: [2] 26.8 µM | [4] 9.52 µM | [5] 21.3 µM
inactive: [1] | [3] | [6] | [7] | [8]

C#C[C@]1(O)CC[C@H]2[C@@H]3[C@H](C)CC4=C(CCC(=O)C4)[C@H]3CC[C@@]21C
inactive: [1] | [2] | [3] | [9] | [4] | [6] | [7] | [8] | [10]

CC(C)(C)c1csc(-c2cc3cc(OCc4ccccc4CC(=O)O)ccc3o2)n1
active: [2] 54.9 µM
inactive: [1] | [3] | [7]

Cc1cc(C(C)(C)C)c(O)c(C)c1Cn1c(=O)n(Cc2c(C)cc(C(C)(C)C)c(O)c2C)c(=O)n(Cc2c(C)cc(C(C)(C)C)c(O)c2C)c1=O
inactive: [1] | [2] | [3] | [6] | [7] | [10]

Cc1c(C)c([N+](=O)[O-])c(C(C)(C)C)c([N+](=O)[O-])c1C
inactive: [1] | [2] | [3] | [4] | [5] | [6] | [7] | [8] | [10]

CC(C)(C)C1CCC(=O)CC1
inactive: [1] | [2] | [9] | [4] | [5] | [6] | [7] | [8] | [10]

CCOC(=O)Cn1cccc1-c1nc(-c2ccc(OC)cc2)c(-c2ccc(OC)cc2)s1
inactive: [1] | [2] | [3] | [4] | [5] | [6] | [7] | [8] | [10]

COC1=C(OC)C(=O)C(CCCCCCCCCCO)=C(C)C1=O
inactive: [1] | [2] | [3] | [6] | [7] | [8]
active: [4] 4.25 µM | [5] 1.69 µM

CN(C)CCN1CCN(c2cccc(Cl)c2)C1=O
inactive: [1] | [2] | [3] | [6] | [7] | [10]

Clc1sc(Cl)c(Cl)c1Cl
inactive: [1] | [2] | [3] | [4] | [5] | [6] | [7] | [8] | [10]

Cc1nc2n(c(=O)c1CCN1CCC(c3noc4cc(F)ccc34)CC1)CCCC2
active: [4] 3.38 µM | [5] 3.01 µM
inactive: [1] | [2] | [9] | [6] | [7] | [8] | [10]

O=C(O)c1cccc(C(F)(F)F)c1
inactive: [1] | [2] | [3] | [4] | [5] | [6] | [7] | [8] | [10]
